Screening results from PubChem.
Compounds with a hit are over-represented: about 4.3% of the library has one in this group of screens.
Peg3 prom inh-1: Peg3 promoter-driven luciferase inhibitors, primary screen, cell-based, HeLa, luciferase luminescence. HeLa PEG-Prom luciferase reporter, overnight. inhibition, % at 20 µM. 1.7% of 360,000 active. AID 588405, 2011;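 active = inhibition of at least 50% at 20 µM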
CF NFkB inh: inhibitors of PAF-induced NF-kB signaling, primary screen, cell-based, GFP fluorescence, uHTS. KKLEB NF-kB-GFP reporter, GFP fluorescence overnight. inhibition, % at 5 µM. 0.86% of 360,000 active;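 active = at least 50% inhibition at 5 µM, scaled per plate between neutral and stimulator controls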;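 also: PAF is a Pseudomonas aeruginosa culture filtrate used as stimulus; plate controls were PAF-stimulated DMSO wells for no effect and unstimulated DMSO wells for full effect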
MITF TRPM1 inh: inhibitors of MITF-dependent TRPM1 promoter reporter, primary screen, cell-based, SK-MEL-5, single point, luciferase. SK-MEL-5 TRPM1 promoter luciferase, 24 h. inhibition, % at 12.5 µM. 0.83% of 330,000 active;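 active = mean inhibition across replicates of 60% or more, whatever share of single replicates reaches that level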
CHOP inhibitor: inhibitors of CHOP promoter induction, primary screen, cell-based, unfolded protein response, luciferase reporter; CHO-K1 CHOP-promoter luciferase, tunicamycin-induced, 15-18 h; inhibition, % at 10 µM; 3.8% of 220,000 active; AID 2732, 2010;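 active = compounds that reduced the stress-induced luciferase reporter signal by more than about 70% of percent inhibition, limit read from the data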;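 also: 0% = tunicamycin plus vehicle and 100% = wells without tunicamycin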
HIF-2a block: HIF-2a reporter inhibitors, primary screen, luminescence, 786-0 RCC cells. 786-0 RCC cells HIF-2a reporter, luciferase luminescence, overnight. inhibition, % at 18.8 µM. 0.72% of 360,000 active. AID 624352, 2012;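 active = inhibition of the luminescence signal of 40% or more relative to plate controls, in a single-dose primary screen at 18.75 µM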
KKLEB cytotox: cytotoxicity in KKLEB CF airway cells, primary screen, cytotoxicity control for CF NF-kB inhibitor project, cell-based, uHTS, fluorescence assay plates. activity change (cytotoxicity), % at 5 µM. KKLEB CF airway cells viability, ATPlite luminescence, overnight; active compounds read low; cells stimulated with P. aeruginosa culture filtrate. AID 602141, 2011. 0.36% of 360,000 active;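 active = corrected activity change at or below -50% at 5 µM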
CHOP confirm: retest of CHOP induction inhibitors, confirmation, cell-based. AID 504437, 2011. shares compounds with CHOP inhibitor. inhibition, % at 10 µM. CHO-CHOP promoter luciferase reporter, tunicamycin-induced, luminescence. 45% of 2,100 active;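 active = mean of three repeat readings of reporter signal inhibition above a set limit, cut at about 70% in these data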;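 also: 0% = tunicamycin plus vehicle and 100% = wells lacking tunicamycin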
Peg3 prom inh-2: Peg3 promoter reporter inhibitors, retest, confirmation, cell-based, HeLa, luciferase reporter, single concentration; AID 602417, 2012; HeLa PEG-Prom luciferase reporter, luminescence, overnight; 84% of 1,300 active; inhibition, % at 20 µM; shares compounds with Peg3 prom inh-1;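 active = at 20 µM dose, 40% or more inhibition averaged across four replicates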
CF NFkB conf: inhibitors of PAF-induced NF-kB signaling, retest, confirmation, cell-based, GFP fluorescence, single concentration | 64% of 1,300 active | shares compounds with CF NFkB inh | inhibition, % at 5 µM | AID 602472, 2012 | KKLEB CF airway cells, overnight; in the data active = inhibition above about 40%;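 also: stimulus PAF is a Pseudomonas aeruginosa filtrate and not platelet activating factor; plate controls were DMSO wells with stimulus for no effect and unstimulated DMSO wells for full effect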
Mdm2 MdmX conf: retested Mdm2-MdmX interaction blockers, confirmation, cell-based, luminescence, single concentration, set 2 | shares compounds with HIF-2a block | inhibition, % at 8 µM | 99% of 740 active | AID 504601, 2011 | SaOS-2 split-luciferase Mdm2/MdmX complementation;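 active = mean inhibition of the luminescence signal across two replicates at or above 26 percent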
Target sequence (O15151 whole entry, looked up): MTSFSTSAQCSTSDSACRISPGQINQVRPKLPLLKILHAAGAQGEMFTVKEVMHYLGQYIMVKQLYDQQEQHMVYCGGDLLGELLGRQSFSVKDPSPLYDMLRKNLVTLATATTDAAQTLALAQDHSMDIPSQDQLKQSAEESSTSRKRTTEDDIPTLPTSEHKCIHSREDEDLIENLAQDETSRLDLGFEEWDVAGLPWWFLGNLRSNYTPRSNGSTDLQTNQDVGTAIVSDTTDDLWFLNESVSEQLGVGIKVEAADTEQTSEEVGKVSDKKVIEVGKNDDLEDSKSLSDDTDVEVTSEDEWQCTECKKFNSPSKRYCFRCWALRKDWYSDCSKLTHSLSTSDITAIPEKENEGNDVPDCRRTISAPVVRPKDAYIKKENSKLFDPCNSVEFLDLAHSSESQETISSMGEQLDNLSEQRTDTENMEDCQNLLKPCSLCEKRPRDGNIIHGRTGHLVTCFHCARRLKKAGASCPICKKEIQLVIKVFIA
Target sequence (Q00987 whole entry, looked up): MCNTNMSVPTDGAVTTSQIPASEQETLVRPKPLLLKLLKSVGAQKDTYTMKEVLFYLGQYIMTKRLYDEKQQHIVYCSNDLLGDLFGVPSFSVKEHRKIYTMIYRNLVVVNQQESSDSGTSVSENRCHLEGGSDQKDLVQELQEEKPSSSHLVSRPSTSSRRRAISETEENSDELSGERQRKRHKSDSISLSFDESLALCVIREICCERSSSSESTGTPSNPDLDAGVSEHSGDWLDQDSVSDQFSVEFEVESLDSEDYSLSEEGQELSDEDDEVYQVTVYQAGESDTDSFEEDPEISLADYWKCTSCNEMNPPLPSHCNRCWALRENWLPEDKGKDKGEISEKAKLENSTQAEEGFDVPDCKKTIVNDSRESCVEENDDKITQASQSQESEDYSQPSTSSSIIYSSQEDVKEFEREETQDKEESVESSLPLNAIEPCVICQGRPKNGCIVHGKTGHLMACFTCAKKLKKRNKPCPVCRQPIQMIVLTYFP
HIF-2a inh conf: HIF-2a reporter inhibitor retest, confirmation, luminescence, 786-0 RCC cells. shares compounds with HIF-2a block. HIF-2a luciferase reporter luminescence, overnight. inhibition, % at 18.8 µM. 56% of 1,800 active. AID 651580, 2012;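 active = mean inhibition across four replicates of at least 40 percent at the single tested concentration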
HIF-1a counter: HIF-1a luciferase reporter signal reduction – MiaPaCa-2 cells, single concentration, counter-screen for HIF-2a inhibitor project, confirmation; inhibition, % at 18.8 µM; 72% of 1,800 active; shares compounds with HIF-2a block; MiaPaCa-2 HIF-1a luciferase reporter, desferoxamine, overnight;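 active = mean inhibition of the reporter signal across four replicates at the single tested dose of 50% or more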
* marks the source's active call; other numbers are inactive results; x = not tested or not shown.

SMILES	Peg3 prom inh-1	CF NFkB inh	MITF TRPM1 inh	CHOP inhibitor	HIF-2a block	KKLEB cytotox	CHOP confirm	Mdm2 MdmX conf	HIF-2a inh conf	HIF-1a counter	others
COc1cccc(N(C(=O)CS(=O)CC(=O)Nc2ccc(F)cc2)C(C(=O)NC2CCCCC2)c2cccs2)c1 (stereo not given)	60*	-1	16	100*	12	-10	51	x	x	x	Peg3 prom inh-2=20
C#CC(=O)N(c1cc(OC)ccc1OC)C(C(=O)NC1CCCC1)c1cccs1 (stereo not given)	107*	97*	x	108*	92*	-97*	111*	103*	99*	105*
COc1ccc(/C=C/C(=O)NCC(=O)N/N=C(/C)c2ccc(Cl)cc2)cc1	16	0	6	x	0	-3	x	x	x	x
NC(=O)Cn1c(=O)n(CCC(=O)Nc2ccc(F)cc2)c(=O)c2sccc21	5	3	-5	x	0	-8	x	x	x	x
O=C(COC(=O)c1ccc(Cl)c([N+](=O)[O-])c1)NC1CCCC1	6	1	6	x	2	12	x	x	x	x
O=C(Nc1sc2c(c1C(=O)O)CCCC2)c1ccc(F)cc1	-206	-1	x	x	-258	4	x	x	x	x
COc1ccccc1-c1cc(C(F)(F)F)nc(S(C)(=O)=O)n1	105*	69*	92*	112*	78*	-47	-336	102*	68*	105*	CF NFkB conf=40*
O=S(=O)(C/C(=C/CO)S(=O)(=O)c1ccccc1)c1ccccc1	95*	99*	78*	x	87*	-26	118*	102*	98*	105*
Cc1ccc(CSc2[nH]c(=O)ncc2C)cc1	-10	8	-5	x	-16	-19	x	x	x	x
CC1(C)CC(=O)C2=C(C1)OC1=C(C(=O)CC(C)(C)C1)C2c1ccc(O)cc1O	108*	97*	101*	x	93*	-54*	-86	103*	97*	106*
O=C(NCC(=O)N1CCN(c2ccccc2F)CC1)c1ccc(Br)o1	0	0	0	x	-27	11	x	x	x	x
N#CC1=C(N)Oc2n[nH]c(-c3cccs3)c2C1C1CCCCC1 (stereo not given)	20	18	2	104*	40*	-4	37	x	22	4
O=[N+]([O-])/C=C/c1cn(Cc2ccc(Cl)cc2)c2ccccc12	81*	25	26	100*	51*	5	-25	x	29	85*
COc1ccc(NC(=O)Nc2nnc(-c3ccccc3SCc3ccccc3)s2)cc1	-2	50*	-9	98*	17	-35	27	x	x	x	CF NFkB conf=21
O=C1C2C3C=CC(CC3)C2C(=O)N1c1ccccc1 (stereo not given)	8	5	11	x	15	2	x	x	x	x
C/C=C/C(=O)N[C@@H]1c2ccccc2CC[C@@H]1OCc1ccccc1	-11	-6	4	x	13	11	x	x	x	x
COc1cc(/C=C2\SC(=S)N(CCC(=O)N3CCN(C)CC3)C2=O)cc(OC)c1OC	17	10	0	x	0	3	x	x	x	x
CNCc1ccccc1Sc1cccc2ccccc12	19	-7	-1	28	17	2	x	x	x	x
CCSc1nc2ccccc2n1C(=O)/C=C\c1ccc(OC)c(OC)c1	106*	82*	69*	110*	86*	3	111*	102*	31	103*	Peg3 prom inh-2=94*
COCCCn1c(O)c(/C=C2\N=C(C#N)C(=Nc3ccc(C)cc3)O2)sc1=S	-63	20	21	-6	-250	-40	x	x	x	x
COc1ccc(C)cc1S(=O)(=O)N1CCCC(C(=O)N2CCN(c3ccccc3F)CC2)C1 (stereo not given)	15	24	-1	x	14	-4	x	x	x	x
CCCCc1nnc(NC(=O)CSCc2cc(=O)n3cc(C)sc3n2)s1	-5	15	-5	x	4	-2	x	x	x	x
O=C(NCc1ccco1)/C(=C/c1cccc(C(F)(F)F)c1)c1nc2ccccc2[nH]1	50*	19	49	96*	41*	-17	34	x	13	55*
CC1CCc2nc(NC(=O)Cc3cccs3)sc2C1 (stereo not given)	-352	17	-126	7	-290	-8	x	x	x	x
CC1CN(N=Cc2ccc([N+](=O)[O-])o2)C(=N)O1 (stereo not given)	-3	-82	54	x	-6	-4	x	x	x	x
CCSc1nc(-c2ccccc2)nc(C(Cl)Cl)n1	102*	14	96*	106*	71*	-15	84*	x	61*	105*
Oc1[nH]c2ccccc2c1N=Nc1nc2ccccc2s1	-144	4	6	-29	-136	-6	x	x	x	x
O=C(NCc1nc(-c2ccc(C(F)(F)F)cc2)no1)Nc1cc(Cl)cc(Cl)c1	52*	55*	6	102*	-17	-30	109*	x	x	x	CF NFkB conf=50*
CC1(C(=O)NS(=O)(=O)c2ccc(Cl)s2)CCN1C(=O)c1ccc(C2CCCCC2)cc1 (stereo not given)	12	4	x	x	8	5	x	x	x	x
Nc1c(N(C(=O)Nc2ccc(Cl)c(Cl)c2)C2CCCC2)c(=O)[nH]c(=O)n1Cc1ccccc1	48	19	77*	103*	40*	-27	115*	x	11	103*
